The record followed here is PubChem BioAssay (EPA / NIEHS).

Each structure is given as a SMILES string. Records with an inconclusive call do not appear. Activity calls are given as the source filed them. How the source made its calls, unless noted: active means hit-call score of the fitted dose curve at least 0.9, where 1 is the maximum; inactive means score below 0.9.

Assay [1] addresses Paired box protein Pax-6 (Homo sapiens) (UniProt P26367). Nature of the assay: ATG_Pax6_CIS: Attagene CIS-FACTORIAL HepG2 Assay for human Paired Box 6 (PAX6) (AID 2282956). The settings on record: HepG2 CIS-FACTORIAL PAX6 reporter transcription, RNA readout; actives raise or lower the signal. The essentials: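 Values derive from bidirectional curve fitting of reporter mRNA signal relative to DMSO. HepG2 cells bearing transfected cis-regulated MRTUs were exposed for 24 h; transcripts were read by RT-PCR and capillary electrophoresis.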

Assay [2] is described as follows: ATG_PXRE_CIS: Attagene CIS-FACTORIAL HepG2 Assay for human Pregnane X Receptor Element (PXRE) (AID 2282957). The following applies: HepG2 Attagene CIS-FACTORIAL PXRE reporter, mRNA; actives raise or lower the signal. Put shortly:
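Bidirectional activity, baselined to DMSO, derived from reporter mRNA fluorescence (RT-PCR plus capillary electrophoresis) in HepG2 cells bearing cis-promoter reporter units, 24 h exposure.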

Assay [3] in a line: ATG_PPRE_CIS: Attagene CIS-FACTORIAL HepG2 Assay for human Peroxisome Proliferator-activated Response Element (PPRE) (AID 2282958). The following applies: HepG2 PPRE cis-element reporter, Attagene transcription factor profiling; actives raise or lower the signal. Put shortly:
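HepG2 cells transiently transfected with multiplexed cis-element reporter units measure endogenous transcription factor activity. After 24 h compound exposure, reporter mRNA is quantified by RT-PCR, 6-FAM labeling, HpaI digestion and capillary electrophoresis; bidirectional fits are made against DMSO baseline.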

Assay [4] in a line: ATG_Sox_CIS: Attagene CIS-FACTORIAL HepG2 Assay for human SRY-box transcription factor (SOX) (AID 2282960). The settings on record: HepG2 Attagene cis-factorial SOX reporter, mRNA; actives raise or lower the signal. Put shortly:
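HepG2 cells transiently transfected with cis-element-driven multiple reporter transcription units, dosed 24 h; reporter mRNA measured by RT-PCR, FAM labelling, HpaI digestion and capillary electrophoresis. Bidirectional fit versus DMSO baseline.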

The target in assay [5] is Transcription factor Sp1 (Homo sapiens) (UniProt P08047). Nature of the assay: ATG_Sp1_CIS: Attagene CIS-FACTORIAL HepG2 Assay for human Specificity Protein 1 (Sp1) (AID 2282961). The settings on record: HepG2 Sp1 cis-reporter transcription, actives raise or lower the signal. The essentials: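 HepG2 cells transiently transfected with multiple reporter transcription units driven by cis-regulatory elements; Sp1-responsive reporter mRNA measured 24 h after dosing by RT-PCR and capillary electrophoresis fluorescence, fitted bidirectionally against DMSO baseline.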
Sequence of Transcription factor Sp1 (Homo sapiens) (P08047 whole entry, looked up): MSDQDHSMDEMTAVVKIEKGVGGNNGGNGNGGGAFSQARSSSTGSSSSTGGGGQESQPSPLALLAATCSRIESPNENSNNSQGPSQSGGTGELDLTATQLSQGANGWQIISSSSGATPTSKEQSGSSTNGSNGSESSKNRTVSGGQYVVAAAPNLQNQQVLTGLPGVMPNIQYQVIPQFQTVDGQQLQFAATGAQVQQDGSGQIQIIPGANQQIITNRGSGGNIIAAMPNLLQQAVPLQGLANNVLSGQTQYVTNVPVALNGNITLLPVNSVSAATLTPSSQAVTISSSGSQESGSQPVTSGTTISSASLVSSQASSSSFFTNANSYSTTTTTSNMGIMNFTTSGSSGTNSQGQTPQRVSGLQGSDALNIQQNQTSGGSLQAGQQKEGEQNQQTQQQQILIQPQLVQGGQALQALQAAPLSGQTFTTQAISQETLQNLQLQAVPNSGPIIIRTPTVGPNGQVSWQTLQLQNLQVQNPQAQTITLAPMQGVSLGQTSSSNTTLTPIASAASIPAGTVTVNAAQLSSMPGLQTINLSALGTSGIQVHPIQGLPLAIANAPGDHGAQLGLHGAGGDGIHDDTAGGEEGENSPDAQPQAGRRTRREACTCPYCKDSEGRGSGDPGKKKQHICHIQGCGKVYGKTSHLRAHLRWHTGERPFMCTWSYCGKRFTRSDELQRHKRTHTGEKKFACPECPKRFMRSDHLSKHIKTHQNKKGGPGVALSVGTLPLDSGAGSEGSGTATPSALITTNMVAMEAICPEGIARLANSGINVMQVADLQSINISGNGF

Assay [6] is described as follows: ATG_SREBP_CIS: Attagene CIS-FACTORIAL HepG2 Assay for human Sterol Regulatory Element Binding (SREBP) (AID 2282962). The settings on record: HepG2 Attagene cis-factorial SREBP reporter, mRNA; actives raise or lower the signal. Put shortly: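 Values derive from bidirectional curve fitting with DMSO as baseline. The underlying measurement is reporter mRNA from cis-element-regulated units in transiently transfected HepG2, quantified by RT-PCR and capillary electrophoresis after 24 h exposure.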

The target of assay [7] is Signal transducer and activator of transcription 3 (Homo sapiens) (UniProt P40763). Nature of the assay: ATG_STAT3_CIS: Attagene CIS-FACTORIAL HepG2 Assay for human Signal Transducer and Activator of Transcription 3 (STAT3) (AID 2282963). The following applies: HepG2, Attagene cis-factorial STAT3 reporter transcription; actives raise or lower the signal. Put shortly: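 Readout is reporter transcript quantified by RT-PCR and capillary electrophoresis, with 6-FAM primer extension and HpaI digestion. Total RNA is taken 24 h after dosing transiently transfected HepG2 carrying cis-regulated reporter units. Bidirectional fit against DMSO.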
Sequence of Signal transducer and activator of transcription 3 (Homo sapiens) (P40763 whole entry, looked up): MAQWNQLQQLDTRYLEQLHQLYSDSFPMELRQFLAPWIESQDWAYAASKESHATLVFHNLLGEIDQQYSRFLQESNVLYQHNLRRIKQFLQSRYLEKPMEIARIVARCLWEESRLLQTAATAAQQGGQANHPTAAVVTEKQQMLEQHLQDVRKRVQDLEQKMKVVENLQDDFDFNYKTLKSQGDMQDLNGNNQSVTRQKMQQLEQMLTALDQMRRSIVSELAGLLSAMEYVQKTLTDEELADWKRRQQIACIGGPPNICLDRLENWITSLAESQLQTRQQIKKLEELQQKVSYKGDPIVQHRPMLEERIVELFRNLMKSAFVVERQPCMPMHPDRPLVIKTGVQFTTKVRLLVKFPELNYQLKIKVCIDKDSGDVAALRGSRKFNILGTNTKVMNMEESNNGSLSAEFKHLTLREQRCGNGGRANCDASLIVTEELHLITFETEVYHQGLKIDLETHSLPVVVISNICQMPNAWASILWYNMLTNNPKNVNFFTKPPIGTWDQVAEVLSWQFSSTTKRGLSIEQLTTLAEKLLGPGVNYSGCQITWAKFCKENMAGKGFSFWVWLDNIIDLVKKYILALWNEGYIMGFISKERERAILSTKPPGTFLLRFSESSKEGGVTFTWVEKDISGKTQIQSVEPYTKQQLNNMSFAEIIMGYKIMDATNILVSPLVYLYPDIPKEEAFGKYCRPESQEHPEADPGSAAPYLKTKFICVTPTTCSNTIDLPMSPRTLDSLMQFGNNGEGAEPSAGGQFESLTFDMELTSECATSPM

A short description of assay [8]: ATG_TA_CIS: Attagene CIS-FACTORIAL HepG2 Assay for human TA Basal Promoter (AID 2282964). The settings on record: HepG2 Attagene CIS-factorial TA basal promoter reporter; actives raise or lower the signal. Put shortly:
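HepG2 cells transiently transfected with multiple reporter units under cis promoter elements, reporting endogenous transcription factor activity; this endpoint tracks the TA basal promoter as background control. Reporter mRNA after 24 h dosing measured by RT-PCR/capillary electrophoresis; bidirectional fits versus DMSO.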

Assay [9] in a line: ATG_TCF_b_cat_CIS: Attagene CIS-FACTORIAL HepG2 Assay for human T-Cell-Factor with beta-catenin (TCF/b-cat) (AID 2282965). The following applies: HepG2 TCF/beta-catenin cis-reporter transcription, actives raise or lower the signal. Put shortly: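 Endogenous transcription factor activity is captured through cis-promoter reporter constructs transiently introduced into human HepG2 liver cells. Induced reporter mRNA is measured after 24 h and fitted bidirectionally relative to DMSO.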

The nature of assay [10]: ATG_TAL_CIS: Attagene CIS-FACTORIAL HepG2 Assay for human TAL Basal Promoter (AID 2282966).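 Further: background control endpoint measuring basal TAL promoter reporter mRNA not a specific factor.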 The settings on record: HepG2 Attagene cis-factorial TAL promoter reporter; actives raise or lower the signal. The essentials: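 Human hepatoma HepG2 cells, transfected with promoter-regulated reporter units, were treated 24 h. Reporter transcript levels, measured through RT-PCR and capillary electrophoresis, were fitted for gain or loss relative to DMSO.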

The nature of assay [11]: ATG_TGFb_CIS: Attagene CIS-FACTORIAL HepG2 Assay for human Transforming Growth Factor (TGF) (AID 2282967). The following applies: HepG2 Attagene CIS TGFb reporter, mRNA transcription; actives raise or lower the signal. Put shortly: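 HepG2 cells transiently transfected with cis-promoter-driven multiple reporter units measure endogenous TF activity; reporter mRNA quantified at 24 h by RT-PCR, FAM labeling, HpaI digestion and capillary electrophoresis. Bidirectional fit vs DMSO.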

Assay [12] is described as follows: ATG_VDRE_CIS: Attagene CIS-FACTORIAL HepG2 Assay for human Vitamin D Receptor Element (VDRE) (AID 2282968). The settings on record: HepG2 VDRE cis-reporter transcription, actives raise or lower the signal. Put shortly: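 Readout is VDRE-driven reporter mRNA reflecting endogenous factor activity in human HepG2 cells, sampled 24 h post-dose. Quantification used labelled RT-PCR products separated by capillary electrophoresis; bidirectional analysis relative to DMSO.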

Assay [13] addresses Estrogen receptor (Homo sapiens) (UniProt P03372). Description: ATG_ERa_TRANS: Attagene TRANS-FACTORIAL HepG2 Assay for human Estrogen Receptor alpha (ERa) (AID 2282970; active means hit-call score of the fitted dose curve at least 0.9, where 1 is the maximum). The settings on record: HepG2 Attagene TRANS ERa GAL4 reporter, mRNA. The essentials:
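Signal derives from fluorescence of labelled reporter PCR fragments separated by capillary electrophoresis. HepG2 cells transiently carrying multiple GAL4-UAS reporter units were treated 24 hours, and induction above DMSO baseline was fitted as activity.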

The target in assay [14] is Steroid hormone receptor ERR1 (Homo sapiens) (UniProt P11474). Description: ATG_ERRa_TRANS: Attagene TRANS-FACTORIAL HepG2 Assay for human Estrogen-Related Receptor alpha (ERRa) (AID 2282971; active means hit-call score of the fitted dose curve at least 0.9, where 1 is the maximum). The settings on record: HepG2 Attagene TRANS reporter, ERRa transactivation. The essentials:
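Signal gain relative to DMSO for an ERRa-Gal4 chimeric receptor, read as reporter mRNA by RT-PCR/capillary electrophoresis. Human HepG2 liver cells, transient multiplex reporter transfection, 24 h chemical exposure.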

Assay [15] addresses X-box-binding protein 1 (Homo sapiens) (UniProt P17861). Nature of the assay: ATG_Xbp1_CIS: Attagene CIS-FACTORIAL HepG2 Assay for human X-box Binding Protein 1 (XBP1) (AID 2282972). The settings on record: HepG2 XBP1 cis-element reporter, Attagene multiplex; actives raise or lower the signal. The essentials: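 Human hepatoma HepG2, cis-element reporter system, 24 h treatment; mRNA quantified by RT-PCR/CE fluorescence; fit relative to DMSO.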

Assay [16] can be described thus: ATG_M_19_TRANS: Attagene TRANS-FACTORIAL HepG2 Assay for M19 Transcription Factor (Internal Marker) (AID 2282974; active means hit-call score of the fitted dose curve at least 0.9, where 1 is the maximum). The following applies: HepG2 Attagene TRANS-FACTORIAL M19 internal marker reporter. The essentials:
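HepG2 cells transiently transfected with multiple GAL4-UAS reporter transcription units were exposed to chemicals for 24 h. Reporter mRNA was read by RT-PCR, 6-FAM primer extension, HpaI digestion and capillary electrophoresis; gain of signal fitted relative to DMSO.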

A short description of assay [17]: ATG_GAL4_TRANS: Attagene TRANS-FACTORIAL HepG2 Assay for GAL4 (Internal Marker) (AID 2282976; active means hit-call score of the fitted dose curve at least 0.9, where 1 is the maximum). The settings on record: HepG2 Attagene TRANS GAL4 internal marker reporter. Put shortly:
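Liver HepG2 line bearing multiplexed GAL4-UAS reporter constructs; 24 h chemical treatment. Transcripts were quantified as fluorescent fragments on capillary electrophoresis after RT-PCR and HpaI cut, with activity fitted upward from DMSO.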

Assay [18] in a line: ATG_RORE_CIS: Attagene CIS-FACTORIAL HepG2 Assay for human RAR-related Orphan Receptor Element (RORE) (AID 2282959). The settings on record: HepG2 Attagene cis-factorial RORE reporter, mRNA; actives raise or lower the signal. Put shortly: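 HepG2 cells transiently transfected with multiple cis-element reporter transcription units, exposed to chemical for 24 h. Reporter mRNA quantified by RT-PCR, 6-FAM primer-extension labeling, HpaI digestion and capillary electrophoresis; bidirectional fit versus DMSO baseline.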

Sequence of Steroid hormone receptor ERR1 (Homo sapiens) (P11474 whole entry, looked up, the tested form may be a part): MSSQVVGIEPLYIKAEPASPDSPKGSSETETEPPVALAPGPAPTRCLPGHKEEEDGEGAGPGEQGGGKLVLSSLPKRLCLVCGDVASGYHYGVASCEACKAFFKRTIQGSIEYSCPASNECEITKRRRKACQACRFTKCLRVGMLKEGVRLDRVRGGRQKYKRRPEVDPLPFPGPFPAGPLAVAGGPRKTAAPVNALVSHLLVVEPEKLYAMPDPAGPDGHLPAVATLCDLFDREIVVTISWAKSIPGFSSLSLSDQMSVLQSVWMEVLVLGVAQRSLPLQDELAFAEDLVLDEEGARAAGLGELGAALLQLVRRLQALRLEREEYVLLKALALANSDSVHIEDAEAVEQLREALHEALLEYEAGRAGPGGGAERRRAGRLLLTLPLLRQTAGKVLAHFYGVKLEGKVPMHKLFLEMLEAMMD
Sequence of Paired box protein Pax-6 (Homo sapiens) (P26367 whole entry, looked up): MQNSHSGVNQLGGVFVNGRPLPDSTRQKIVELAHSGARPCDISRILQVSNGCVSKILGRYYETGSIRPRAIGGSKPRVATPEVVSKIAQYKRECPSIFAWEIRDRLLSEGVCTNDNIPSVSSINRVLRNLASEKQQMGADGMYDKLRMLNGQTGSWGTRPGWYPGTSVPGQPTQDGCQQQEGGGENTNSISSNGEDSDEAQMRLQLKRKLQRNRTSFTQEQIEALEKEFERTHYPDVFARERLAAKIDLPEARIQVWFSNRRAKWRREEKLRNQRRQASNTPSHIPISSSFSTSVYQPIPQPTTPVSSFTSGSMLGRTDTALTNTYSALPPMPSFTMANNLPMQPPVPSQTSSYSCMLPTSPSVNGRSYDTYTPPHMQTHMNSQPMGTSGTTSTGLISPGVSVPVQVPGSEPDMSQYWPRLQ
Sequence of Estrogen receptor (Homo sapiens) (P03372 whole entry, looked up, the tested form may be a part): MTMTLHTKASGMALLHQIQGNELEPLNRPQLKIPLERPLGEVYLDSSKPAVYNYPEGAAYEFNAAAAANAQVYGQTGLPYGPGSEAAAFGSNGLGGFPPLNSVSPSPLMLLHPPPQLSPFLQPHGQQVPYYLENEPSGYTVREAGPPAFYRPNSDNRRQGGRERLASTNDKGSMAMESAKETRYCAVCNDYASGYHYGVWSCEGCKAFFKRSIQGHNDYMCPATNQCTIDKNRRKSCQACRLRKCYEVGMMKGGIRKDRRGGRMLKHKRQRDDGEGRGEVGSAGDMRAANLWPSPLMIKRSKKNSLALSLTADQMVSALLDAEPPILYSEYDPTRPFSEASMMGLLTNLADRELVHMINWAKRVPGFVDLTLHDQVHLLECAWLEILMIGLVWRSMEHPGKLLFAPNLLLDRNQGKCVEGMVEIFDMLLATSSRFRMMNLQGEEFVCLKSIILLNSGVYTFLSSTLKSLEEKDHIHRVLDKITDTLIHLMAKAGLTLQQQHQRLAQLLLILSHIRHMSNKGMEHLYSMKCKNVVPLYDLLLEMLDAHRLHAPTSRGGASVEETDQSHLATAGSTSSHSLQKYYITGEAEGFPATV
Sequence of X-box-binding protein 1 (Homo sapiens) (P17861 whole entry, looked up): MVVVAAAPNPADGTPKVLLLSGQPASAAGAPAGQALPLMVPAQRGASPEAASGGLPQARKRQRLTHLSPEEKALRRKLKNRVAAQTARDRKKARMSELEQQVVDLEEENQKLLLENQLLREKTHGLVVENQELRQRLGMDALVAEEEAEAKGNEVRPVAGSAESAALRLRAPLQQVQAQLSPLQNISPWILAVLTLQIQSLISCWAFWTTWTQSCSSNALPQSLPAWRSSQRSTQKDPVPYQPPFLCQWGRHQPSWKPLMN

`C1COCO1`: the compound was called inactive in assay [1], in assay [2], in assay [3], in assay [4], in assay [5] and in [6]. The outcome in assay [7], in [8], in assay [9], in assay [10], in [11] and in [12] was inactive. Also, the result in [13], in assay [14], in assay [15] and in [16] was inactive.

For the compound `C=C(C)C(=O)OCCOCCOC(=O)C(=C)C`, the result in [1], in assay [2], in assay [3], in assay [4], in assay [5] and in assay [6] was inactive. For the same compound, the call in assay [7], in assay [8], in assay [9], in assay [11], in assay [12] and in assay [15] was inactive. Further, the result in assay [16] and in assay [17] was inactive.

`O=S(=O)(O)CCCN1CCOCC1`: the compound was classed as inactive in [1], in assay [2], in assay [3], in [4], in [5] and in assay [7]. Besides, the compound was classed as inactive in [8], in assay [9], in assay [10], in assay [11], in [12] and in assay [15]. Besides, the compound was classed as inactive in assay [17].

For the compound `CC(O)CN` (stereo not given), the outcome in [1], in [2], in assay [18], in assay [4], in [5] and in assay [6] was inactive. The result in assay [7], in assay [8], in assay [9], in assay [10], in [11] and in [12] was inactive. Also, the compound was classed as inactive in [13], in assay [14], in [15], in assay [16] and in [17].

By AC50 is commonly meant the concentration giving half of the maximal activity seen. With `CC(C)(C)c1cccc(O)c1`, the call in assay [1], in [3], in assay [4], in assay [6], in [7] and in assay [8] was inactive. For the same compound, the compound was classed as inactive in assay [9], in assay [10], in assay [11] and in assay [15]. Moreover, the half-maximal activity concentration (AC50) in assay [2] is 11.5 µM (active); in assay [12] it was 28.1 µM (active); in assay [13], 14.7 µM (active).

With `CC1=CC(O)CC(C)(C)C1` (stereo not given), the call in [1], in [3], in assay [4], in assay [5], in assay [6] and in [7] was inactive. For the same compound, the compound was called inactive in [8], in assay [9], in assay [10], in assay [11], in assay [12] and in [14]. In addition, the compound was called inactive in [15], in assay [16] and in assay [17]. The AC50 in [2] is 10.8 µM (active).

On to `CCC(C)(C)C1CCC(OC)CC1` (stereo not given), for which the result in assay [1], in assay [3], in assay [18], in assay [4], in assay [5] and in [8] was inactive. For the same compound, the compound was classed as inactive in assay [9], in assay [10], in [12], in [15] and in assay [16]. The AC50 is 3.33 µM (active) in assay [2] and 58.7 µM (active) in [13].

As for `Cc1ccncc1`, the call in assay [1], in assay [2], in assay [18], in assay [4], in assay [5] and in [6] was inactive. Also, the compound was called inactive in assay [7], in [8], in assay [9], in [10], in [11] and in assay [12]. Moreover, the compound was classed as inactive in assay [15], in [16] and in [17].

On to `CCNC(=S)NCC`, for which the outcome in assay [1], in assay [2], in assay [3], in [18], in assay [4] and in assay [5] was inactive. The compound was called inactive in [7], in assay [8], in assay [9], in assay [10], in [11] and in assay [12]. Besides, the result in assay [15] was inactive.

In the case of `CCc1cccc(O)c1`, the result in assay [1], in [3], in assay [18], in assay [4], in assay [6] and in assay [7] was inactive. In addition, the compound was called inactive in [8], in assay [9], in assay [10], in assay [11], in assay [13] and in [15]. The compound was called inactive in assay [17]. Moreover, the AC50 was 28.1 µM (active) in assay [2] and 49.3 µM (active) in assay [12].
